# Assay results taken from PubChem BioAssay (NCI).
# Several values for one entry are separate records, joined by “and”; a condition that tells them apart may be missing. Equal entries are not always repeated. This is part of a sample that, as a whole, favours compounds with a hit. Of some 83,000 tested, about 20% had one in any assay.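 Cells were grown in 96-well plates and exposed to the test compound at a single concentration for 48 hours; results are reported as percent growth, with values below 10 considered active.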 Unmarked numbers belong to inactive results. Activity calls are given as the source filed them.
# Experiments:
# Assay in all cases: NCI-60 one-dose screen, 48 h (100 = growth as untreated, 0 = no growth, -100 = all killed)
# Conditions in all cases: 10 µM unless noted
# [1] = tested on: SR leukemia
# [2] = tested on: RPMI-8226 leukemia
# [3] = tested on: OVCAR-8 ovarian
# [4] = tested on: OVCAR-5 ovarian
# [5] = tested on: OVCAR-4 ovarian
# [6] = tested on: SK-OV-3 ovarian
# [7] = tested on: IGROV1 ovarian
# [8] = tested on: OVCAR-3 ovarian
# [9] = tested on: HS 578T breast
# [10] = tested on: NCI/ADR-RES ovarian
Structure (SMILES),growth [1],growth [2],growth [3],growth [4],growth [5],growth [6],growth [7],growth [8],growth [9],growth [10]
CN1Cn2c(ccc2C(F)(F)F)C(=O)CS1(=O)=O,109%,109%,108%,96%,97.4%,106%,104%,112%,106%,103%
CCCCCC#CC1OC23CCCCC2C(C#N)(C(=N)O3)C1(C#N)C#N (stereo not given),87%,93.3%,85.8%,102%,108%,111%,99.4%,117%,94.1%,102%
NC(N)=NC(N)=NCCCc1ccco1,110%,106%,96%,114%,104%,103%,99.8%,102%,109%,103%
NS(=O)(=O)c1ccc(C(=O)N=Nc2c(O)[nH]c3c(F)cccc23)cc1,103%,106%,96.7%,99.8%,102%,109%,99.5%,117%,103%,100%
C=C1C(=O)O[C@H]2[C@H]1CC/C(COC(=O)NCc1ccc(Cn3c(=O)sn(CCCI)c3=O)cc1)=C\CC[C@@]1(C)O[C@@H]21,8.4% (active),-6.45% (active),37.7%,71.1%,17.7%,101%,-0.0888% (active),-33.4% (active),78.4%,102%
C=CCNC(=O)Cc1c(-c2ccc(OC)cc2)oc2c(OC)c3c(c(OC)c12)OCO3,97.4%,97.5%,95.9%,101%,102%,110%,82.3%,118%,103%,98.2%
Cc1ccc2nc3ccccc3c(NCc3ccc(Cl)cc3)c2c1,-9.22% (active),-28.5% (active),52.4%,50.7%,37.5%,75.2%,27.1%,70.9%,77.8%,42%
[Cu+].[NH-][C@H]1C[N-]C(=O)[C@H]([C@H]2CCN=C(N)N2)[N-]C(=O)/C(=C\NC(N)=O)[N-]C(=O)[C@H](CNC(=O)C[C@@H](N)CCCN)[N-]C(=O)[C@H](CO)[N-]C1=O,96.1%,103%,106%,113%,99.9%,71.3%,109%,104%,97%,103%
c1ccc(-c2cc(-c3cc(-c4ccccc4)on3)no2)cc1,61.6%,88.1%,74.6%,77.1%,96.7%,109%,63.6%,127%,116%,69.7%
O=C(/C=C/c1ccc(Cl)s1)c1ccc(Cl)s1,78.3% and 87%,89.9% and 66.8%,107% and 102%,86.5% and 101%,84.5%,94.5% and 102%,88.9%,97.3% and 99.3%,96.8%,104% and 99.1%
COc1ccc(/C=C(\C#N)c2cc3ccccc3[nH]2)cc1,11.4%,14.9%,32%,42.5%,62.4%,47.7%,45.7%,14.1%,22.9%,-6.87% (active)
O=C(NCc1cccnc1)/C(=C\c1ccc(Br)cc1)S(=O)(=O)c1ccccc1,55.9%,26.7%,3.01% (active),-41.3% (active),0.235% (active),10.2%,-11.3% (active),-96.7% (active),14.9%,2.59% (active)
CCCCSc1ccc2nc(-c3ccc(OCCCN=C(N)N)cc3)cn2c1,85.8%,-27.2% (active),90.9%,73%,96.8%,111%,52.3%,30.8%,35.5%,104%
COc1c(O)c(O)cc2c3c(oc12)CC(c1ccc2c(c1)OCO2)CC3=O (stereo not given),45.2%,62.5%,63%,116%,80.5%,90.1%,54.5%,63.8%,93.8%,67%
Cn1cc(-c2csc(-c3c[nH]c4ccc(F)cc34)n2)c2cnccc21,-36% (active),-35.5% (active),-1.04% (active),-12.5% (active),10.9%,103%,-37.1% (active),-73.2% (active),-38.1% (active),11.5%
COc1ccc(-c2cc(-c3cccc(Cl)c3)c(C#N)c(=O)[nH]2)c(OC)c1,111%,68.3%,94.4%,99.1%,91.8%,114%,92.1%,90.5%,74.4%,90.9%
NC(=O)c1c(NC(=O)/C=C/c2cccs2)sc2c1CCC(=O)C2,11.2%,-9.58% (active),20.2%,79.3%,14.2%,94.7%,24.4%,13.8%,26.7%,52.4%
CC(=O)N1N=C(c2ccc(Nc3nc(Nc4ccc(F)cc4)nc(Nc4ccc(Cl)cc4)n3)cc2)CC1c1ccc(N(C)C)cc1 (stereo not given),-9.66% (active),55%,40.2%,65.9%,47.8%,85.1%,60.8%,63.5%,24.6%,48.3%
CCn1cc(C(=O)NN=C2CCCC2)c(=O)c2ccc(C)nc21,99.2%,92.7%,90%,94%,83.7%,91.2%,85%,94.3%,88.8%,89.8%
CC(=O)OC[C@]12CCC(C)(C)C=C1[C@H]1CC[C@@H]3[C@@]4(C)CCCNC(C)(C)[C@@H]4CC[C@@]3(C)[C@]1(C)CC2,13.7%,-4.32% (active),71.9%,96.7%,41.8%,90.5%,43.6%,30.7%,92.5%,104%
C/C=C(\C)C(=O)N[C@H]1CC[C@]2(C)C3CC[C@@]4(C)C(CC[C@@H]4C(C)N(C)C)C3CCC2[C@H]1OC(C)=O (stereo not given in full),7.3% (active),-15.3% (active),24.9%,22%,-23.3% (active),-21.4% (active),9.32% (active),-53.9% (active),-39.9% (active),16.5%
COc1ccc(CCNC(=O)COc2cc3c(Nc4ccc(F)c(Cl)c4)ncnc3cc2OC)cc1OC,82.3%,90.1%,103%,65.4%,92.4%,89.8%,46.3%,82.8%,92.4%,85.6%
O=C(c1cccc(Br)c1)N1CCN(c2ccnc3cc(Cl)ccc23)CC1,118%,70.7%,80.2%,90%,54.9%,98.3%,90.6%,86.9%,112%,88.1%
COC(=O)/C=C1/SC(=Nc2ccc([N+](=O)[O-])cc2)N(CCc2c[nH]c3ccccc23)C1=O,1.73% (active),2.18% (active),42%,112%,66.2%,105%,62%,43.1%,63.5%,66.9%
